Assay results reported in PubChem BioAssay AID1159580 (chemical genetic matrix, 2015).
“And” between values parts separate entries of the source, which are not always exact repeats. Equal entries are not always repeated. Out of some 5,500 compounds screened, about 2,000 (36%) were called active. Roughly 18% stayed inconclusive and do not appear here. No stated cut-off is given here; in the data, active means normalized growth mostly below about 0.91 (no sharp cut-off); inconclusive means no clear call, values can overlap the other calls; inactive means mostly above about 0.92. Some of the results follow.

Test: chemical genetic growth profiling, strain panel (AID 1159580);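 further: tested at 20 µM; growth read once vehicle control cultures reached saturation at 30 °C; 1 = growth at the plate median or of vehicle wells; lower values mean less growth of the strain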
Conditions: growth OD

Measured: normalized growth

N[C@@H](C(=O)N[C@@H]1C(=O)N2C(C(=O)O)=C(Cl)CS[C@H]12)c1ccccc1
active: S. cerevisiae deletion strains, locus YPL241C, strain CIN2, hits give low values 1.09 [resistant]
inactive: S. cerevisiae deletion strains, locus YAL013W, strain DEP1, hits give low values 1.01 | S. cerevisiae deletion strains, locus YBR021W, strain FUR4, hits give low values 1 | S. cerevisiae deletion strains, locus YBR229C, strain ROT2, hits give low values 1.02 | S. cerevisiae deletion strains, locus YCL029C, strain bik1, hits give low values 1.03 | S. cerevisiae deletion strains, locus YDL035C, strain GPR1, hits give low values 1.01 | S. cerevisiae deletion strains, locus YDL074C, strain BRE1, hits give low values 1.02 | S. cerevisiae deletion strains, locus YDL101C, strain DUN1, hits give low values 1.01 | S. cerevisiae deletion strains, locus YDL134C, strain PPH21, hits give low values 1.01 | S. cerevisiae deletion strains, locus YDL185W, strain tfp1, hits give low values 1.02 | S. cerevisiae deletion strains, locus YDL192W, strain arf1, hits give low values 1.02 | S. cerevisiae deletion strains, locus YDR101C, strain arx1, hits give low values 1.01 | S. cerevisiae deletion strains, locus YDR150W, strain NUM1, hits give low values 1.01 | S. cerevisiae deletion strains, locus YDR162C, strain NBP2, hits give low values 1.02 | S. cerevisiae deletion strains, locus YDR318W, strain mcm21, hits give low values 1.02 | S. cerevisiae deletion strains, locus YDR388W, hits give low values 1.02 | S. cerevisiae deletion strains, locus YDR502C, strain sam2, hits give low values 1.02 | S. cerevisiae deletion strains, locus YEL061C, strain CIN8, hits give low values 1.01 | S. cerevisiae deletion strains, locus YER110C, hits give low values 1.03 | S. cerevisiae deletion strains, locus YER155C, strain BEM2, hits give low values 1 | S. cerevisiae deletion strains, locus YER167W, strain BCK2, hits give low values 1.01 | S. cerevisiae deletion strains, locus YGL078C, strain dbp3, hits give low values 1.02 | S. cerevisiae deletion strains, locus YGL086W, strain mad1, hits give low values 1.01 | S. cerevisiae deletion strains, locus YGL248W, strain PDE1, hits give low values 1.02 | S. cerevisiae deletion strains, locus YGR078C, strain PAC10, hits give low values 1.01 | S. cerevisiae deletion strains, locus YGR135W, strain pre9, hits give low values 1.01 | S. cerevisiae deletion strains, locus YGR229C, strain SMI1, hits give low values 1.01 | S. cerevisiae deletion strains, locus YGR252W, strain gcn5, hits give low values 1.04 | S. cerevisiae deletion strains, locus YHR030C, strain SLT2, hits give low values 1.01 and 0.982 | S. cerevisiae deletion strains, locus YHR079C, strain IRE1 (second series), hits give low values 1.02 | S. cerevisiae deletion strains, locus YHR079C, strain IRE1, hits give low values 0.976 | S. cerevisiae deletion strains, locus YHR094C, strain hxt1, hits give low values 1.02 | S. cerevisiae deletion strains, locus YHR129C, strain ARP1, hits give low values 1.01 | S. cerevisiae deletion strains, locus YHR200W, strain rpn10, hits give low values 1.03 | S. cerevisiae deletion strains, locus YIL066C, strain RNR3, hits give low values 1.03 | S. cerevisiae deletion strains, locus YIL073C, strain SPO22, hits give low values 1.08 | S. cerevisiae deletion strains, locus YIL125W, strain kgd1, hits give low values 1.02 | S. cerevisiae deletion strains, locus YIR030C, strain dcg1, hits give low values 1.03 | S. cerevisiae deletion strains, locus YJL095W, strain BCK1, hits give low values 1.01 and 0.976 | S. cerevisiae deletion strains, locus YJL134W, strain LCB3, hits give low values 1.01 | S. cerevisiae deletion strains, locus YJL168C, strain set2, hits give low values 1.02 | S. cerevisiae deletion strains, locus YJL187C, strain SWE1 (second series), hits give low values 1.02 | S. cerevisiae deletion strains, locus YJR043C, strain POL32, hits give low values 1.01 | S. cerevisiae deletion strains, locus YJR066W, strain TOR1, hits give low values 0.928 | S. cerevisiae deletion strains, locus YJR075W, strain HOC1, hits give low values 0.999 | S. cerevisiae deletion strains, locus YKL009W, strain mrt4, hits give low values 1.02 | S. cerevisiae deletion strains, locus YKL068W, hits give low values 1.03 | S. cerevisiae deletion strains, locus YKL085W, strain MDH1 (second series), hits give low values 1.02 | S. cerevisiae deletion strains, locus YKL085W, strain MDH1, hits give low values 1.02 | S. cerevisiae deletion strains, locus YKL190W, strain CNB1, hits give low values 1.01 | S. cerevisiae deletion strains, locus YKR001C, strain vps1, hits give low values 1.02 | S. cerevisiae deletion strains, locus YLR039C, strain RIC1, hits give low values 1.05 | S. cerevisiae deletion strains, locus YLR058C, strain SHM2, hits give low values 1.01 | S. cerevisiae deletion strains, locus YLR102C, strain apc9, hits give low values 1.03 | S. cerevisiae deletion strains, locus YLR113W, strain HOG1, hits give low values 1 | S. cerevisiae deletion strains, locus YLR262C, strain YPT6, hits give low values 1.04 | S. cerevisiae deletion strains, locus YLR268W, strain sec22, hits give low values 1.02 | S. cerevisiae deletion strains, locus YLR330W, strain CHS5, hits give low values 1.01 | S. cerevisiae deletion strains, locus YLR342W, strain FKS1 (second series), hits give low values 0.986 | S. cerevisiae deletion strains, locus YLR371W, strain rom2, hits give low values 1.01 | S. cerevisiae deletion strains, locus YLR418C, strain cdc73, hits give low values 1.03 | S. cerevisiae deletion strains, locus YML016C, strain PPZ1, hits give low values 1.01 | S. cerevisiae deletion strains, locus YML032C, strain rad52, hits give low values 1.02 | S. cerevisiae deletion strains, locus YML124C, strain tub3, hits give low values 1.02 | S. cerevisiae deletion strains, locus YMR078C, strain ctf18, hits give low values 1.04 | S. cerevisiae deletion strains, locus YMR223W, strain ubp8, hits give low values 1.02 | S. cerevisiae deletion strains, locus YMR263W, strain SAP30, hits give low values 1.01 | S. cerevisiae deletion strains, locus YMR307W, strain GAS1, hits give low values 1.05 | S. cerevisiae deletion strains, locus YNL067W, strain RPL9B, hits give low values 1.01 | S. cerevisiae deletion strains, locus YNL128W, strain TEP1, hits give low values 0.998 | S. cerevisiae deletion strains, locus YNL153C, strain GIM3, hits give low values 1.01 | S. cerevisiae deletion strains, locus YNL183C, strain NPR1, hits give low values 0.932 | S. cerevisiae deletion strains, locus YNL233W, strain BNI4, hits give low values 1.01 | S. cerevisiae deletion strains, locus YNL250W, strain rad50, hits give low values 1.01 | S. cerevisiae deletion strains, locus YNL271C, strain bni1, hits give low values 1.02 | S. cerevisiae deletion strains, locus YNL298W, strain CLA4, hits give low values 1.03 | S. cerevisiae deletion strains, locus YNL307C, strain MCK1, hits give low values 1.02 | S. cerevisiae deletion strains, locus YNL322C, strain KRE1, hits give low values 1.01 | S. cerevisiae deletion strains, locus YNR052C, strain pop2, hits give low values 1.02 | S. cerevisiae deletion strains, locus YOL006C, strain TOP1, hits give low values 1.02 | S. cerevisiae deletion strains, locus YOL012C, strain htz1 1.44 | S. cerevisiae deletion strains, locus YOL147C, strain pex11, hits give low values 1.02 | S. cerevisiae deletion strains, locus YOR061W, strain CKA2, hits give low values 1 | S. cerevisiae deletion strains, locus YOR069W, strain VPS5, hits give low values 0.999 | S. cerevisiae deletion strains, locus YOR136W, strain idh2, hits give low values 1.02 | S. cerevisiae deletion strains, locus YOR144C, strain elg1, hits give low values 1.02 | S. cerevisiae deletion strains, locus YOR184W, strain ser1, hits give low values 1.02 | S. cerevisiae deletion strains, locus YOR231W, strain MKK1, hits give low values 0.987 | S. cerevisiae deletion strains, locus YOR316C, strain cot1, hits give low values 1.02 | S. cerevisiae deletion strains, locus YPL055C, strain LGE1, hits give low values 1 | S. cerevisiae deletion strains, locus YPL256C, strain CLN2, hits give low values 0.971 | S. cerevisiae deletion strains, locus YPR119W, strain clb2, hits give low values 1.03 | S. cerevisiae deletion strains, locus YPR141C, strain kar3, hits give low values 1.03 | S. cerevisiae deletion strains, locus YPR163C, strain tif3, hits give low values 1.02 | S. cerevisiae deletion strains, locus YPR167C, strain met16, hits give low values 1.02 | S. cerevisiae deletion strains, strain wtn01, hits give low values 1.02 | S. cerevisiae strains, strain wild type, hits give low values 1.01
